Measurements published in PubChem BioAssay AID1159580 (chemical genetic matrix, 2015).
About 2,000 (36%) of roughly 5,500 compounds were called active. Roughly 18% stayed inconclusive and do not appear here. Rule as the data show it: active = normalized growth mostly below about 0.91 (no sharp cut-off); inconclusive = no clear call, values can overlap the other calls; inactive = mostly above about 0.92. The list shows a part of the results.

Experiment: chemical genetic growth profiling, strain panel (AID 1159580);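 also: tested at 20 µM; growth read once vehicle control cultures reached saturation at 30 °C; 1 = growth at the plate median or of vehicle wells; lower values mean less growth of the strain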
Conditions: growth OD

Measured: normalized growth

CC(C)c1nc(N(C)S(C)(=O)=O)nc(-c2ccc(F)cc2)c1/C=C/[C@@H](O)C[C@@H](O)CC(=O)O
inactive: S. cerevisiae deletion strains, locus YJR075W, strain HOC1, active compounds read low 0.996 | S. cerevisiae deletion strains, locus YKL009W, strain mrt4, active compounds read low 1.01 | S. cerevisiae deletion strains, locus YKL068W, active compounds read low 1.03 | S. cerevisiae deletion strains, locus YKL085W, strain MDH1 (second series), active compounds read low 0.992 | S. cerevisiae deletion strains, locus YKL085W, strain MDH1, active compounds read low 0.992 | S. cerevisiae deletion strains, locus YKL160W, strain elf1, active compounds read low 0.994 | S. cerevisiae deletion strains, locus YKL190W, strain CNB1, active compounds read low 1.01 | S. cerevisiae deletion strains, locus YKR001C, strain vps1, active compounds read low 1.03 | S. cerevisiae deletion strains, locus YKR026C, strain gcn3, active compounds read low 1.02 | S. cerevisiae deletion strains, locus YKR091W, strain srl3, active compounds read low 1.01 | S. cerevisiae deletion strains, locus YLL001W, strain dnm1, active compounds read low 1.03 | S. cerevisiae deletion strains, locus YLL026W, active compounds read low 1.01 | S. cerevisiae deletion strains, locus YLR027C, strain aat2, active compounds read low 1.01 | S. cerevisiae deletion strains, locus YLR039C, strain RIC1, active compounds read low 1.31 | S. cerevisiae deletion strains, locus YLR058C, strain SHM2, active compounds read low 1 | S. cerevisiae deletion strains, locus YLR102C, strain apc9, active compounds read low 1.02 | S. cerevisiae deletion strains, locus YLR221C, strain rsa3, active compounds read low 1.06 | S. cerevisiae deletion strains, locus YLR258W, strain gsy2, active compounds read low 1.01 | S. cerevisiae deletion strains, locus YLR262C, strain YPT6 (second series), active compounds read low 1.1 | S. cerevisiae deletion strains, locus YLR262C, strain YPT6, active compounds read low 1.26 | S. cerevisiae deletion strains, locus YLR268W, strain sec22, active compounds read low 0.994 | S. cerevisiae deletion strains, locus YLR320W, strain mms22, active compounds read low 1.01 | S. cerevisiae deletion strains, locus YLR330W, strain CHS5, active compounds read low 0.999 | S. cerevisiae deletion strains, locus YLR342W, strain FKS1 (second series), active compounds read low 1.03 | S. cerevisiae deletion strains, locus YLR342W, strain FKS1, active compounds read low 1.03 | S. cerevisiae deletion strains, locus YLR357W, strain rsc2, active compounds read low 0.994 | S. cerevisiae deletion strains, locus YLR370C, strain arc18, active compounds read low 1.03 | S. cerevisiae deletion strains, locus YLR371W, strain rom2, active compounds read low 1.01 | S. cerevisiae deletion strains, locus YLR384C, strain iki3, active compounds read low 1 | S. cerevisiae deletion strains, locus YLR418C, strain cdc73, active compounds read low 1 | S. cerevisiae deletion strains, locus YML016C, strain PPZ1, active compounds read low 0.999 | S. cerevisiae deletion strains, locus YML032C, strain rad52, active compounds read low 1.01 | S. cerevisiae deletion strains, locus YML120C, strain ndi1, active compounds read low 1.02 | S. cerevisiae deletion strains, locus YML124C, strain tub3, active compounds read low 0.997 | S. cerevisiae deletion strains, locus YMR058W, strain fet3, active compounds read low 1.02 | S. cerevisiae deletion strains, locus YMR078C, strain ctf18, active compounds read low 1.01 | S. cerevisiae deletion strains, locus YMR125W, strain sto1, active compounds read low 1.02 | S. cerevisiae deletion strains, locus YMR129W, active compounds read low 1.04 | S. cerevisiae deletion strains, locus YMR205C, strain PFK2, active compounds read low 1.02 | S. cerevisiae deletion strains, locus YMR223W, strain ubp8, active compounds read low 1.01 | S. cerevisiae deletion strains, locus YMR231W, strain pep5, active compounds read low 0.958 | S. cerevisiae deletion strains, locus YMR263W, strain SAP30, active compounds read low 0.994 | S. cerevisiae deletion strains, locus YMR307W, strain GAS1, active compounds read low 1.01 | S. cerevisiae deletion strains, locus YNL067W, strain RPL9B, active compounds read low 0.989 | S. cerevisiae deletion strains, locus YNL071W, strain lat1, active compounds read low 1.01 | S. cerevisiae deletion strains, locus YNL128W, strain TEP1, active compounds read low 0.988 | S. cerevisiae deletion strains, locus YNL153C, strain GIM3, active compounds read low 0.989 | S. cerevisiae deletion strains, locus YNL209W, strain ssb2, active compounds read low 1.02 | S. cerevisiae deletion strains, locus YNL233W, strain BNI4, active compounds read low 0.988 | S. cerevisiae deletion strains, locus YNL248C, strain rpa49, active compounds read low 1.02 | S. cerevisiae deletion strains, locus YNL250W, strain rad50, active compounds read low 0.982 | S. cerevisiae deletion strains, locus YNL271C, strain bni1, active compounds read low 0.976 | S. cerevisiae deletion strains, locus YNL298W, strain CLA4, active compounds read low 1.02 | S. cerevisiae deletion strains, locus YNL307C, strain MCK1, active compounds read low 1.02 | S. cerevisiae deletion strains, locus YNL322C, strain KRE1 (second series), active compounds read low 1.03 | S. cerevisiae deletion strains, locus YNL322C, strain KRE1, active compounds read low 1 | S. cerevisiae deletion strains, locus YNR049C, strain mso1, active compounds read low 1.02 | S. cerevisiae deletion strains, locus YNR052C, strain pop2, active compounds read low 0.929 | S. cerevisiae deletion strains, locus YOL006C, strain TOP1, active compounds read low 1.01 | S. cerevisiae deletion strains, locus YOL012C, strain htz1 0.882 | S. cerevisiae deletion strains, locus YOL147C, strain pex11, active compounds read low 1.01 | S. cerevisiae deletion strains, locus YOR001W, strain rrp6, active compounds read low 1.01 | S. cerevisiae deletion strains, locus YOR061W, strain CKA2, active compounds read low 0.994 | S. cerevisiae deletion strains, locus YOR069W, strain VPS5, active compounds read low 1.01 | S. cerevisiae deletion strains, locus YOR070C, strain gyp1, active compounds read low 1.01 | S. cerevisiae deletion strains, locus YOR080W, strain dia2, active compounds read low 1.01 | S. cerevisiae deletion strains, locus YOR083W, strain WHI5, active compounds read low 0.996 | S. cerevisiae deletion strains, locus YOR106W, strain vam3, active compounds read low 1.02 | S. cerevisiae deletion strains, locus YOR136W, strain idh2, active compounds read low 1 | S. cerevisiae deletion strains, locus YOR144C, strain elg1, active compounds read low 1 | S. cerevisiae deletion strains, locus YOR184W, strain ser1, active compounds read low 0.997 | S. cerevisiae deletion strains, locus YOR265W, strain rbl2, active compounds read low 1.01 | S. cerevisiae deletion strains, locus YOR270C, strain vph1, active compounds read low 0.975 | S. cerevisiae deletion strains, locus YOR290C, strain snf2, active compounds read low 1 | S. cerevisiae deletion strains, locus YOR316C, strain cot1, active compounds read low 1.01 | S. cerevisiae deletion strains, locus YPL051W, strain arl3, active compounds read low 1.02 | S. cerevisiae deletion strains, locus YPL055C, strain LGE1, active compounds read low 0.998 | S. cerevisiae deletion strains, locus YPL078C, strain atp4, active compounds read low 1.02 | S. cerevisiae deletion strains, locus YPL106C, strain sse1, active compounds read low 1.03 | S. cerevisiae deletion strains, locus YPL240C, strain hsp82, active compounds read low 0.992 | S. cerevisiae deletion strains, locus YPL241C, strain CIN2, active compounds read low 1.01 | S. cerevisiae deletion strains, locus YPR119W, strain clb2, active compounds read low 0.998 | S. cerevisiae deletion strains, locus YPR141C, strain kar3, active compounds read low 1.01 | S. cerevisiae deletion strains, locus YPR163C, strain tif3, active compounds read low 1.01 | S. cerevisiae deletion strains, locus YPR167C, strain met16, active compounds read low 1 | S. cerevisiae deletion strains, strain wtn01, active compounds read low 1 | S. cerevisiae strains, strain wild type, active compounds read low 0.994
active: S. cerevisiae deletion strains, locus YLL041C, strain sdh2, active compounds read low 0.9 | S. cerevisiae deletion strains, locus YLR113W, strain HOG1, active compounds read low 0.232 | S. cerevisiae deletion strains, locus YNL183C, strain NPR1, active compounds read low 0.0704 | S. cerevisiae deletion strains, locus YOR231W, strain MKK1, active compounds read low 0.124 | S. cerevisiae deletion strains, locus YPL256C, strain CLN2, active compounds read low 0.162
